What all share (parameters): scale not given: direction of the effect not stated beside the values
Assay [1] concerns the target Protein translocase subunit SecA (Escherichia coli (strain K12)) (UniProt P10408). The experiment in a line: Assay to Identify E. coli SecA ATPase Inhibitors. Type of assay: functional. Conditions: 30 µM.
Assay [2] deals with T1, Ubiquitin-activating enzyme e1, putative (Leishmania donovani (strain BPK282A1)) (UniProt E9BSI1).
T1 sequence (whole entry): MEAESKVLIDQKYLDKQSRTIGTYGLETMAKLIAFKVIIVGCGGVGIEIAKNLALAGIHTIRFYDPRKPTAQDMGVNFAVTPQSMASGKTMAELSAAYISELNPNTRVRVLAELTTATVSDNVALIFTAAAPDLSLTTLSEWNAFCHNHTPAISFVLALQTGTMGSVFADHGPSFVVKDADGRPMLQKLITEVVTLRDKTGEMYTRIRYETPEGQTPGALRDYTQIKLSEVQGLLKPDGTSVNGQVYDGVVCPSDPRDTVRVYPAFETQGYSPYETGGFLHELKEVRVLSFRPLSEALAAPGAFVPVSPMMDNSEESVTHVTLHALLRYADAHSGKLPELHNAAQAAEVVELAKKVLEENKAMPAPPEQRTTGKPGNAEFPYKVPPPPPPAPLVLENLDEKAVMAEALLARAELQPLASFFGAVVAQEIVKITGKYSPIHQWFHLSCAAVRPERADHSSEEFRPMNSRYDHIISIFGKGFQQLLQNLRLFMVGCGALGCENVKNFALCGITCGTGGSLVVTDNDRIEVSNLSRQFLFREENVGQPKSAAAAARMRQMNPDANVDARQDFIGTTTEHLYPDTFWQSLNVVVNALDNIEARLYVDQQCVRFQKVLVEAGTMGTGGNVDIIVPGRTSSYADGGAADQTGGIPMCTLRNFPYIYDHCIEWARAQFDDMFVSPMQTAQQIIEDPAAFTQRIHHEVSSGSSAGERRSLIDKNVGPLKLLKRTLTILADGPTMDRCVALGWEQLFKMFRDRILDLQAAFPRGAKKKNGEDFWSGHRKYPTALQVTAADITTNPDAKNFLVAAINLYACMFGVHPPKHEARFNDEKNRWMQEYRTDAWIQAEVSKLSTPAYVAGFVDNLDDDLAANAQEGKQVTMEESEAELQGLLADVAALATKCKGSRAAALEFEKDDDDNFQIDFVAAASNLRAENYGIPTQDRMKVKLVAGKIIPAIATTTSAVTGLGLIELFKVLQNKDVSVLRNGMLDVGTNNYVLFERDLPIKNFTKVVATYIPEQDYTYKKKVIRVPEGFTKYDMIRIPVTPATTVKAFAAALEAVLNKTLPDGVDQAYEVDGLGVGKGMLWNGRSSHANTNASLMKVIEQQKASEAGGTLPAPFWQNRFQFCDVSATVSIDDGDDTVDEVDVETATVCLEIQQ
Kind of assay: Leishmania donovani Ubiquitin Activating Enzyme (LdE1). The class given is functional. The settings on record: 30 µM.

Assay [3] addresses Sialic acid-binding Ig-like lectin 9 (Homo sapiens) (UniProt Q9Y336). The experiment in a line: Hs-Siglec9 ALPHAscreen SOP 20170721. The settings on record: 10 µM. (In general: In Alpha technology, singlet oxygen from a donor bead excites a nearby acceptor bead.)
The subject of the next assay is Trypanosoma cruzi. Kind of assay: Trypanosoma cruzi phosphomannomutase and mannose-1-phosphate guanylyltransferase assay. Conditions: 10 µM. The class given is functional.
For assay [4], the target named is T2, Arginase-2, mitochondrial (Homo sapiens) (UniProt P78540).
T2 sequence (whole entry): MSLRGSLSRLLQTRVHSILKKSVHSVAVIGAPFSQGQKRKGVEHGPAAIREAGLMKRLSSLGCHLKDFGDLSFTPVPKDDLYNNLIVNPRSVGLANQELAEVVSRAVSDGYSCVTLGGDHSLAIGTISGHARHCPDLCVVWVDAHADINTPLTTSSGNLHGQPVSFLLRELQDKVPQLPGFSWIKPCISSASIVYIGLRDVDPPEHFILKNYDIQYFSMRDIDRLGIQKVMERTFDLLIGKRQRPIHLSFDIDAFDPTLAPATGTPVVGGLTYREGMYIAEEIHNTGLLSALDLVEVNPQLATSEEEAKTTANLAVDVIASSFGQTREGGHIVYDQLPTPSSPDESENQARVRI
The experiment in a line: in vitro enzyme assay to detect the production of urea directly proportional to the activity of Arginase II. Note: in the data most compounds retested in dose-response had high values. Type of assay: functional. The settings on record: 33.3 µM.

In assay [5] the target is T3, Proteasome subunit beta (Trypanosoma cruzi) (UniProt O96673).
T3 sequence (whole entry): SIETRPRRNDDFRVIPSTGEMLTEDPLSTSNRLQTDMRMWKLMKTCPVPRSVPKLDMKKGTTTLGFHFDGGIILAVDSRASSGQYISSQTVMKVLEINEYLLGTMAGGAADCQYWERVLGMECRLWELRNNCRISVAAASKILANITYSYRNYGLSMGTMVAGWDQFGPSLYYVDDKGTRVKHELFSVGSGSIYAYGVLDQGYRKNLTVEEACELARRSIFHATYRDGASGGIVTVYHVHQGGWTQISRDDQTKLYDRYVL
Kind of assay: Trypanosoma cruzi proteasome chymotrypsin-like activity (TcProtChymo) assay. Note: in the data most compounds retested in dose-response had high values. Type of assay: functional. Conditions: 9.37 µM.

For another assay, the species on record is Homo sapiens. Kind of assay: To identify inhibition of the IFN signalling (Jak-Stat) pathway via expression of an eGFP reporter gene under the control of an IFN-stimulated response element (ISRE) containing MxA promoter. Type of assay: functional. The settings on record: 30 µM.
The target of assay [6] is T4, Tyrosyl-tRNA synthetase, putative (Trypanosoma cruzi (strain CL Brener)) (UniProt Q4DSP6).
T4 sequence (whole entry): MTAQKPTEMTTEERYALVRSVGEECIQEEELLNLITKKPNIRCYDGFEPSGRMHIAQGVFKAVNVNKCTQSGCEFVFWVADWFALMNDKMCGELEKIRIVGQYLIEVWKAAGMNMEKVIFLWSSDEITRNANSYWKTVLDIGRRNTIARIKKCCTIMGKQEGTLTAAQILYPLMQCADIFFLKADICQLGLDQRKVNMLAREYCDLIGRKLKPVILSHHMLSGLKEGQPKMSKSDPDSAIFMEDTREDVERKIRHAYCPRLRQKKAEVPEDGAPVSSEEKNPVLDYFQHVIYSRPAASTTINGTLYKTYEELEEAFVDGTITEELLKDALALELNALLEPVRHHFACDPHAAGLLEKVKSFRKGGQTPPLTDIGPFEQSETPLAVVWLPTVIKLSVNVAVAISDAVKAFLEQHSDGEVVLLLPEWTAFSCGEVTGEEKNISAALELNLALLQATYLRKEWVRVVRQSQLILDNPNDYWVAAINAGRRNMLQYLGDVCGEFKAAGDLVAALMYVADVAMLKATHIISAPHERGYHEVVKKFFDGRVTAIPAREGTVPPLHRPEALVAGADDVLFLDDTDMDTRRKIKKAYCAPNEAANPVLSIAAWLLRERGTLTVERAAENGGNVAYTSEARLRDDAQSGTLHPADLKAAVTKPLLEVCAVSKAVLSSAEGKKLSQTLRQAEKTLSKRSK
The experiment in a line: Trypanosoma cruzi tyrosyl tRNA synthetase (TcYRS) _High Tyrosine SOP. Note: in the data most compounds retested in dose-response had high values. Type of assay: functional. The settings on record: 30 µM.

For assay [7], the target named is T4, Tyrosyl-tRNA synthetase, putative (Trypanosoma cruzi (strain CL Brener)). The experiment in a line: Trypanosoma cruzi tyrosyl tRNA synthetase (TcYRS) SOP. The settings on record: 30 µM. The class given is functional.
Assay [8] deals with Chromo domain-containing protein 1 (Saccharomyces cerevisiae (strain ATCC 204508 / S288c) (Baker's yeast)) (UniProt P32657). The experiment in a line: ScCHD-1 Enzyme Inhibition Assay. Note: in the data most compounds retested in dose-response had high values. Type of assay: functional. Conditions: 30 µM.
Chromo domain-containing protein 1 (Saccharomyces cerevisiae (strain ATCC 204508 / S288c) (Baker's yeast)), sequence (P32657 whole entry, the tested form may be a part): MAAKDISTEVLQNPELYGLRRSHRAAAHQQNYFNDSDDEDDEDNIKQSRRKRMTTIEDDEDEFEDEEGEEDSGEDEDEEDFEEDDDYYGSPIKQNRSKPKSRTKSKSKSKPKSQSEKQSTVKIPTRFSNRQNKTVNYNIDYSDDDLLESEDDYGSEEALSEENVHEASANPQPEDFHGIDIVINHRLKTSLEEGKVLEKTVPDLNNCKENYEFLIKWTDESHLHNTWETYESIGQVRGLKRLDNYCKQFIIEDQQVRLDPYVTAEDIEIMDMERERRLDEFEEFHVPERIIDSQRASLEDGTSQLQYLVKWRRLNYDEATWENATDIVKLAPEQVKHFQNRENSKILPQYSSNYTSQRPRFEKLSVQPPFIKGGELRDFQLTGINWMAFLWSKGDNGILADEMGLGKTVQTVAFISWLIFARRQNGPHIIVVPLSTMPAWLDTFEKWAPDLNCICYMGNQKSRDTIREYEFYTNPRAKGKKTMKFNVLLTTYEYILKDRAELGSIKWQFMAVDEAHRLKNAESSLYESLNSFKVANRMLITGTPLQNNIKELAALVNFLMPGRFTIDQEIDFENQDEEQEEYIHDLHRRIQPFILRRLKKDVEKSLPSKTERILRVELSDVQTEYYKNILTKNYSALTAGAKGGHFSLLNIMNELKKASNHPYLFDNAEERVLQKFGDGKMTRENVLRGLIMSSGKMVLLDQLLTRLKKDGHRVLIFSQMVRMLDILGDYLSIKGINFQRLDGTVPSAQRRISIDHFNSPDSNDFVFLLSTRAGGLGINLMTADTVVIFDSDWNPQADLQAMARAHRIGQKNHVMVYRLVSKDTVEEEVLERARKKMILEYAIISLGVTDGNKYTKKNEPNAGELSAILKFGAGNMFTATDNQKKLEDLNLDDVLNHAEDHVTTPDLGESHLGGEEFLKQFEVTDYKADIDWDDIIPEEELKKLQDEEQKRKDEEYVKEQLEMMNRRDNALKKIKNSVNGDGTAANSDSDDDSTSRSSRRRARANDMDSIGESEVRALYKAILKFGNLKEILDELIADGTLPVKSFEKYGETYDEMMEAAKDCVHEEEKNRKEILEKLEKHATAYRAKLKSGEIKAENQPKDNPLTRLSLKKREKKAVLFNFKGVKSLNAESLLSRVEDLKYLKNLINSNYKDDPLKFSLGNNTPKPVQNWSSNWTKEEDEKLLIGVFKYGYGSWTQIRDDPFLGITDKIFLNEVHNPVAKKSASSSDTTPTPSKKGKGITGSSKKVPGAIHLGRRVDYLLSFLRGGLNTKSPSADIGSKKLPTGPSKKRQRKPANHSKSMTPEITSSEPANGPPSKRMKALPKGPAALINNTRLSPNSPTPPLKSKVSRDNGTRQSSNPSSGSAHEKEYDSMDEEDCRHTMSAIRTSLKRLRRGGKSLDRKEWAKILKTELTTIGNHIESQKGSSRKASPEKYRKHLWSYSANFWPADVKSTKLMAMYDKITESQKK

For part of these data: Entries with a potency or affinity are not part of this list.

Our source for the Percent Effect values is ChEMBL document CHEMBL3988442, “University of Dundee, Small-Polar-MMV Screening Library” (2021).

Sialic acid-binding Ig-like lectin 9 (Homo sapiens), sequence (Q9Y336 whole entry): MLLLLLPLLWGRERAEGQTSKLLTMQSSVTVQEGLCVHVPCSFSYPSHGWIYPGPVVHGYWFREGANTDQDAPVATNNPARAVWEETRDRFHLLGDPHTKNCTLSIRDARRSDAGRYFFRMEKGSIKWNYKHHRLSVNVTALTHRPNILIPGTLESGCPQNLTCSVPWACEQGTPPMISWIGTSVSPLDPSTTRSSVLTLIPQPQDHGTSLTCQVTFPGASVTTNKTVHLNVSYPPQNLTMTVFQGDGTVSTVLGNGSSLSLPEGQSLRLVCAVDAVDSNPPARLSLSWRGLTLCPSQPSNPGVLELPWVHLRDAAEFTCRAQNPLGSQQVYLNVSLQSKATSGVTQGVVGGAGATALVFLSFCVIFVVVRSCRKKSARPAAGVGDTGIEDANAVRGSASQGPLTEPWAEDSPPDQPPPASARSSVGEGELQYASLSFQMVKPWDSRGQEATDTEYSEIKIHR
Protein translocase subunit SecA (Escherichia coli (strain K12)), sequence (P10408 whole entry): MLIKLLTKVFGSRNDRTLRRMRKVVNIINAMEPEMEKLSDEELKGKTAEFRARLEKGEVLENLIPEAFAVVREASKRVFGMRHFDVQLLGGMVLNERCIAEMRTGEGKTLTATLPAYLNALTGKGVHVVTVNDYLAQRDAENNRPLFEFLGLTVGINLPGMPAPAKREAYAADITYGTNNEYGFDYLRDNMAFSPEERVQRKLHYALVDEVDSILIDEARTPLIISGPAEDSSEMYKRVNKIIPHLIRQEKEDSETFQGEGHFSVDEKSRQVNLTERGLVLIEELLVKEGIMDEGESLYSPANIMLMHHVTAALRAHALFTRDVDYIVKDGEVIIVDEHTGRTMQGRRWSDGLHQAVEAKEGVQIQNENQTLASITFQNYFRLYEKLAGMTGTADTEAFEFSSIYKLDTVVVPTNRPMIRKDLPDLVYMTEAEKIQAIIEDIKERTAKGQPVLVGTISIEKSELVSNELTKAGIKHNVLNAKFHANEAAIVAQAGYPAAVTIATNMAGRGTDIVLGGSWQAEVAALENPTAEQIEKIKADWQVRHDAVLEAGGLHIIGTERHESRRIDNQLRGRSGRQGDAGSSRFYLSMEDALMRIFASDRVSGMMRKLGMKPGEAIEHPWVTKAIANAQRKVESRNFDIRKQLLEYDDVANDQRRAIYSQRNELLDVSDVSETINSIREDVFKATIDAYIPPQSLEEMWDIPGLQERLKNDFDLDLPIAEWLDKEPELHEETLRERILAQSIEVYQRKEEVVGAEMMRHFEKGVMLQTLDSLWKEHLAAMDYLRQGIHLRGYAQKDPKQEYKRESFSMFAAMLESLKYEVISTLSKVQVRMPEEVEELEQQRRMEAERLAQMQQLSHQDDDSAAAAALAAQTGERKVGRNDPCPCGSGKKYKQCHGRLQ

In the case of `O=C(COCc1ccccc1)N1CCC(OCc2cccnc2)CC1`, the Percent Effect in [1] was -7.79%; in assay [2], 2.7%; in assay [3] it was 2.89%; with Trypanosoma cruzi, -4.95%; in assay [4], -0.35%; in assay [5] it was 9.42%. The Percent Effect is 35.8% in the assay filed under Homo sapiens, 5.85% in [6], 12.2% in assay [7] and -2.8% in assay [8].

`Cn1ccc(CN2CCC(NC(=O)Cc3ccccc3)CC2)cc1=O`: the Percent Effect was -2.78% in assay [1]; 5.13% in assay [2]; -5.06% in assay [3]; 6.85% in the assay with Trypanosoma cruzi; 2.87% in assay [4]; 6.74% in assay [5]. The Percent Effect in the assay filed under Homo sapiens is -7.1%; in assay [6] it was 7.18%; in assay [7], 13.2%; in [8], -3.86%.

For the compound `CC(=O)N1[C@H](CN(C)C)C[C@@H]2CN(C(=O)c3cccc(F)c3)CC[C@@H]21`, the Percent Effect in assay [1] was -6.12%; in assay [2] it was 9.09%; in assay [3] it was -5.21%; with Trypanosoma cruzi, -3.19%; in assay [4], -12.8%; in assay [5], 14.2%. Besides, the Percent Effect in the assay listed under Homo sapiens is 14.5%; in assay [6] it was 3.87%; in [7] it was 0%; in assay [8], -5.63%.

For the compound `Cc1cnn(CC2CCCN2CC(=O)Nc2nc(C)cs2)c1` (stereo not given), the Percent Effect in [1] is -2%; in assay [2] it was 7.79%; in [3], 11.1%; in the assay on Trypanosoma cruzi, 0.746%; in assay [4], 5.12%; in assay [5] it was -1.4%. The Percent Effect in the assay listed under Homo sapiens was 2.04%; in assay [6], 12.8%; in assay [7] it was 21.2%; in assay [8], -5.41%.

For the compound `Cc1ccc(C(=O)N2Cc3c(CN4CCCCC4)nn(C)c3C2)cc1C`, the Percent Effect was -5.88% in assay [1]; -1.3% in [2]; -4.75% in assay [3]; -3.02% in the assay with Trypanosoma cruzi; -4.86% in assay [4]; 17.9% in assay [5]. Moreover, the Percent Effect in the assay filed under Homo sapiens was -26.6%; in assay [6] it was -11.1%; in assay [7], -12.8%; in assay [8], -3.91%.

Take `O=C(c1ccc(F)cc1F)N1C[C@@H](O)[C@H](N2CCOCC2)C1`: the Percent Effect in [1] was -1.31%; in assay [2], 20%; in [3] it was -7.22%; in the assay with Trypanosoma cruzi, -0.789%; in assay [4] it was -3.1%; in assay [5], 17.9%. In addition, the Percent Effect in the assay filed under Homo sapiens was 2.56%; in assay [6] it was 1.06%; in [7] it was 17.5%; in assay [8], -25.9%.

With `CC1CCCCN1Cc1ccc(-c2ccccc2C(=O)O)cc1` (stereo not given), the Percent Effect is -1.02% in assay [1]; 4% in assay [2]; 1.22% in assay [3]; -4.73% in the assay on Trypanosoma cruzi; 0.443% in [4]; 7.39% in assay [5]. Moreover, the Percent Effect is 12.3% in the assay listed under Homo sapiens, 2.12% in [6], 2.5% in [7] and -21.8% in assay [8].

In the case of `CN(C)CCOCC1CN(Cc2ccsc2)Cc2ccnn2C1` (stereo not given), the Percent Effect in assay [1] was -2.84%; in [2], -1.3%; in assay [3], 1.33%; in the assay with Trypanosoma cruzi, -3.41%; in assay [4], -1.62%; in [5] it was 2.21%. The Percent Effect was -1.71% in the assay filed under Homo sapiens, 1.58% in assay [6], 2.56% in assay [7] and 0.0554% in assay [8].

Regarding `CCN(Cc1cccc2c1OCO2)C(=O)C(C)c1cccnc1` (stereo not given), the Percent Effect in assay [1] was -0.831%; in assay [2], 7.79%; in assay [3], 4.03%; with Trypanosoma cruzi, 5.78%; in assay [4], 8.4%; in assay [5], -0.702%. Moreover, the Percent Effect is 4.49% in the assay filed under Homo sapiens, 3.92% in assay [6], 11.8% in [7] and -5.71% in assay [8].

With `O=C(CSC1CCc2ccccc2NC1=O)NCCO` (stereo not given), the Percent Effect in assay [1] was -0.348%; in assay [2], 13.5%; in [3], 0.884%; in the assay on Trypanosoma cruzi it was 1.84%; in [4], -3.15%; in [5] it was 15.6%. The Percent Effect in the assay listed under Homo sapiens was 25.1%; in assay [6], 5.85%; in [7], 14.6%; in assay [8], -1.22%.

As to `COc1ccc(C(C)NC(=O)NCCCn2cncn2)cc1F` (stereo not given), the Percent Effect in assay [1] is -2.93%; in assay [2] it was 16%; in [3], 2.65%; in the assay on Trypanosoma cruzi it was -0.602%; in assay [4], 1.77%; in assay [5], 8.57%. Moreover, the Percent Effect is -15.1% in the assay filed under Homo sapiens, 6.84% in assay [6], 17.9% in assay [7] and -9.21% in assay [8].

`Cc1ccn(CCC(=O)N2CCOC(c3nc(-c4cccs4)no3)C2)n1` (stereo not given): the Percent Effect in [1] is 1.88%; in assay [2], 9.33%; in assay [3], 1.5%; with Trypanosoma cruzi, -5.52%; in assay [4] it was 4.42%; in assay [5] it was 8.7%. Moreover, the Percent Effect in the assay filed under Homo sapiens was 7.42%; in assay [6], 2.12%; in assay [7], 10%; in [8], -26.2%.
